# “And” between values parts separate entries of the source, which are not always exact repeats. Equal values may be shown once. The source made the active and inactive calls. Cut-off read from the data, not from the text of the source, unless noted: active = inhibition above about 80%; inactive = the rest.
# Experiments:
# [1] = CRL2098 osteosarcoma cell growth inhibition, synergistic combos for chromothripsis tumors, BGB or cisplatin IC20 combos (AID 1671454); details: CRL2098 osteosarcoma cells, drug combinations, stronger effect = higher value;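 note: cells exposed for 96 h before readout; 0% = vehicle DMSO and 100% = killing by high DMSO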
# [2] = HD-MB03 medulloblastoma cell growth inhibition, synergistic combos for chromothripsis tumors, BGB or cisplatin IC20 combos (AID 1671455; in the data active = inhibition above about 83%;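 note: 0% = vehicle DMSO and 100% = high DMSO as cytotoxic control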); details: HD-MB03 medulloblastoma cells, stronger effect = higher value
# [3] = UWB1.289 ovarian carcinoma cell growth inhibition, synergistic combos for chromothripsis tumors, BGB or cisplatin combos (AID 1671456); details: UWB1.289 ovarian carcinoma cells, stronger effect = higher value;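 note: cells exposed to compound for four days; 0% = vehicle DMSO and 100% = killing by high DMSO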
# [4] = LFS_MB_2R medulloblastoma cell growth inhibition, synergistic combos for chromothripsis tumors, cisplatin combos (AID 1671457); details: LFS_MB_2R medulloblastoma cells, stronger effect = higher value;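 note: cells exposed to compound for four days before readout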
# [5] = MDA-MB-436 breast carcinoma cell growth inhibition, synergistic combos for chromothripsis tumors, BGB or cisplatin combos (AID 1671458; call rule not given here;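 note: cells exposed for 96 hours; 0% = vehicle DMSO and 100% = killing by high DMSO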); details: MDA-MB-436 breast carcinoma growth inhibition, drug combinations, stronger effect = higher value
# [6] = UWB1.289_BRCA1 ovarian cancer growth, cell-based, BGB or cisplatin combinations (AID 1671459); details: UWB1.289 BRCA1 ovarian carcinoma, drug combinations, stronger effect = higher value
# [7] = human astrocyte viability loss, single and combined drugs, cytotoxicity control for chromothriptic childhood tumor combination screen, cell-based, BGB or cisplatin IC20 combos (AID 1671460); details: Human astrocytes, drug combinations, stronger effect = higher value;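 note: cells exposed to compounds for 96 hours before viability readout; 0% = vehicle and 100% = killing control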
# [8] = growth inhibition of BT084 medulloblastoma cells, cell-based, ICGC_MB145, cisplatin and BGB IC40 combos (AID 1671461); details: drug combinations, stronger effect = higher value;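 note: cells exposed to drugs for 96 hours; 0% = vehicle DMSO and 100% = high DMSO full killing control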
# [9] = growth inhibition of RCMB18 medulloblastoma cells, cell-based, cisplatin and BGB IC40 combos (AID 1671462); details: stronger effect = higher value;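 note: cells exposed to compound for four days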
# [10] = growth inhibition of CRL1545 osteosarcoma cells, cell-based, cisplatin and BGB IC20 combos (AID 1671464); details: stronger effect = higher value;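 note: cells exposed to compound for 96 hours before readout; 0% = vehicle DMSO and 100% = high DMSO killing control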
# [11] = LFS_MB_P medulloblastoma growth inhibition, cell-based, chromothripsis tumors, cisplatin or BGB combos (AID 1671449); details: LFS_MB_P medulloblastoma cells, measured here: combination with cisplatin, at 5 µM, stronger effect = higher value;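 note: cells exposed for 96 hours; 0% = vehicle DMSO and 100% = killing by high DMSO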
# [12] = HDN33 neuroblastoma growth inhibition, cell-based, chromothripsis tumors, cisplatin or BGB combos (AID 1671450); details: HDN33 neuroblastoma cells, single agent, at 5 µM, stronger effect = higher value;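 note: cells exposed to compound for four days; 0% = vehicle DMSO and 100% = cell killing by high DMSO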
# [13] = HTB85 osteosarcoma cell growth inhibition, synergistic combos for chromothripsis tumors, BGB or cisplatin IC20 combos (AID 1671453); details: HTB85 osteosarcoma cells, drug combinations, stronger effect = higher value;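 note: cells exposed for 96 hours before readout; 0% = vehicle DMSO and 100% = high DMSO killing control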
# [14] = measured here: combination with cisplatin, at 0.5 µM
smiles,measurement,setting,value
Cc1cc(C)cc(C(=O)NOCCCCCC(=O)NO)c1,inhibition,[1]; at 0.5 µM,-44.3% (inactive)
same,inhibition,"[1]; measured here: combination with BGB at IC20, at 0.5 µM",-68.4%
same,inhibition,"[1]; measured here: combination with cisplatin at IC20, at 0.5 µM",-43.7%
same,inhibition,[2]; at 0.5 µM,53.4% (inactive)
same,inhibition,"[2]; measured here: combo with BGB at IC20, at 0.5 µM",36.6%
same,inhibition,"[2]; measured here: combo with cisplatin at IC20, at 0.5 µM",95.8%
same,inhibition,[3]; at 0.5 µM,35% (inactive)
same,inhibition,"[3]; measured here: inhibition with BGB combination, at 0.05 µM",-9.28%
same,inhibition,"[3]; measured here: inhibition with cisplatin combination, at 0.05 µM",-8.14%
same,inhibition,[4]; at 0.5 µM,8.45% (inactive)
same,inhibition,[4]; [14],32.9%
same,inhibition,"[4]; measured here: combination with cisplatin, at 5 µM",102%
same,inhibition,[5]; at 0.5 µM,7.8% (inactive)
same,inhibition,"[5]; measured here: BGB combination, at 0.5 µM",-12.2%
same,inhibition,"[5]; measured here: BGB combination, at 5 µM",42.5%
same,inhibition,"[5]; measured here: cisplatin combination, at 0.5 µM",-3.09%
same,inhibition,"[5]; measured here: cisplatin combination, at 5 µM",53.9%
same,inhibition,"[6]; BGB combination, concentration series, at 5 µM",92.6%
same,inhibition,[6]; at 0.5 µM,33.7% (inactive)
same,inhibition,"[6]; cisplatin combination, concentration series, at 5 µM",110%
same,inhibition,[7]; at 0.5 µM,38% (inactive)
same,inhibition,"[7]; measured here: combo with BGB IC20, at 0.5 µM",37.9%
same,inhibition,"[7]; measured here: combo with cisplatin IC20, at 0.5 µM",25.6%
same,inhibition,[8]; at 0.5 µM,35.6% (inactive)
same,inhibition,"[8]; cisplatin combination, at 0.5 µM",32.4%
same,inhibition,"[8]; cisplatin combination, at 5 µM",98.6%
same,inhibition,"[8]; measured here: BGB IC40 combination 0.05 uM, at 0.05 µM",-14.5%
same,inhibition,"[8]; single agent, at 5 µM",105%
same,inhibition,[9]; at 0.5 µM,21.6% (inactive)
same,inhibition,"[9]; cisplatin combo, at 5 µM",92.9%
same,inhibition,"[9]; measured here: BGB IC40 combination, at 0.05 µM",-1.76%
same,inhibition,[9]; [14],22.3%
same,inhibition,"[9]; single agent, at 5 µM",89.9%
same,inhibition,[10]; at 0.5 µM,75.7% (inactive)
same,inhibition,"[10]; measured here: with BGB IC20 combination, at 0.5 µM",64.9%
same,inhibition,"[10]; measured here: with cisplatin IC20 combination, at 0.5 µM",80.7%
same,inhibition,"[10]; single agent, at 0.05 µM",5.92%
same,inhibition,"[10]; single agent, at 5 µM",72.3%
COc1cccc2c1C(=O)c1c(O)c3c(c(O)c1C2=O)CC(O)(C(=O)CO)CC3OC1CC(N)C(O)C(C)O1 (stereo not drawn),inhibition,[11],118% and 119% and 108%
same,inhibition,[12],99.7% and 99.6%
same,inhibition,[13]; at 0.5 µM,98.7% (active) and 98.9% (active) and 98.5% (active)
same,inhibition,"[13]; measured here: with cisplatin IC20, at 5 µM",99.4% and 99.6% and 99.7%
same,inhibition,"[10]; single agent, at 5 µM",99.7% and 99.6% and 99.8%
